# In the library only some 12% were active in any assay of this set; here they are far more common.
# NS1 inh – qHTS Assay for Inhibitors of Influenza NS1 Protein Function; Potency, µM (highest dose often 46.1 µM), inactives show at the top dose activity, positive = more growth; hit rate 0.4% among 270,000; AID 2326, 2010; calls by dose curve; note: actives are rising curves; nearly all actives have a fitted effect of over 50% in size
#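 Growth recovery, yeast-based: influenza A NS1 expressed in S. cerevisiae causes slow growth, and suppressors are detected by OD600. The parent strain without NS1 is used as positive control.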
# Pf growth 48h – Primary qHTS for delayed death inhibitors of the malarial parasite plastid, 48 hour incubation; P. falciparum luciferase growth in erythrocytes, 48 h; Potency, µM (titrated, usually from 28.7 µM), for the others: at the top dose activity change, negative = inhibition, actives largely listed as inhibitors; hit rate 5.9% among 310,000; AID 504832, 2011; note: % is set by controls: 0 for no effect and ±100 for the full control effect
#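 Growth was read as firefly luciferase luminescence after a 48 h, 37 C, 5% CO2 exposure of compounds to reporter-bearing P. falciparum cultures (0.1% parasitemia, 2% hematocrit final) in Albumax-supplemented RPMI 1640.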
# Pf growth 96h – Primary qHTS for delayed death inhibitors of the malarial parasite plastid, 96 hour incubation; hit rate 6.9% among 320,000; AID 504834, 2011; Potency, µM (titrated, usually from 28.7 µM), without a hit: at the highest dose activity change, negative = inhibition, usual class: inhibitors; P. falciparum luciferase reporter growth, 96 h; note: % is set by controls: 0 for no effect and ±100 for the full control effect
#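 Luminescence readout: decreased luciferase signal marks inhibited growth of reporter-expressing P. falciparum in infected red cells (2% hematocrit, 0.05% parasitemia final), exposed to compound two generations (96 h, 37 C, 5% CO2).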
# HCV inh – qHTS Assay for Inhibitors of Hepatitis C Virus (HCV) | Huh7.5.1 HCVcc-Cre infection, luciferase reporter, 44 h | hit rate 3.4% among 340,000 | AID 651820, 2012 | Potency, µM (doses to about 41.8 µM), inactives show at the highest dose activity change, negative = inhibition, usual class: inhibitors; note: % is set by controls: 0 for no effect and ±100 for the full control effect
#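 Cells seeded at 1,000/well and cultured 4 h, then compounds added followed by HCVcc-Cre virus (~0.5 moi). After 44 h further culture, luciferase substrate was added, plates held 15 min at room temperature, and luminescence read for 15 sec.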
# SARS PLpro yeast – qHTS of Yeast-based Assay for SARS-CoV PLP | S. cerevisiae expressing SARS-CoV PLpro, growth rescue | Potency, µM (series often up to 32.9 µM), inactives show top-dose activity, positive = growth rescue, hits mostly activators | hit rate 0.19% among 330,000; calls by dose curve; note: 0% is about no effect; nearly all actives have a fitted effect of over 55% in size
# AMA1 RON2 block – qHTS for Inhibitors of AMA1-RON; Towards Development of Antimalarial Drug Lead: Primary Screen; Plasmodium falciparum AMA1 (3D7) - RON2 peptide interaction; AlphaScreen AMA1-biotinylated RON2 peptide binding; Potency, µM (titrated, usually from 58.2 µM), inactives show at the highest dose activity change, negative = inhibition, actives largely listed as inhibitors; hit rate 0.2% among 360,000; AID 720542, 2013;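 note: 0% = vehicle wells and -100% = peptide control; nearly all actives have a fitted effect of over 45% in size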
#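 AMA1 (3D7) with his tag at 25 nM final met compounds first, then biotinylated RON2 peptide at 25 nM; detection used donor plus acceptor beads, 10 µg/mL apiece, read by AlphaScreen after 30 min at room temperature.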
# Starred values were filed as active, the others as inactive; u = inconclusive; x = no result given; [ ] = remark or other dose. Unless noted, calls come from the whole dose curve; as a rule, active = well fitted curve in the direction sought with a large enough effect; inconclusive = small, poorly fitted or top-dose-only effect, or another doubt; inactive = no such curve, though single readings can be large; an effect the other way counts as inactive or inconclusive. Potency is the fitted concentration of half-maximal effect.
SMILES,NS1 inh,Pf growth 48h,Pf growth 96h,HCV inh,SARS PLpro yeast,AMA1 RON2 block
Cc1ccc(-n2nc3c(=O)n(CCCC(=O)N4CCC(C(N)=O)CC4)nc(C)c3c2C)cc1,-1.1%,10.4µM*,u,-9.5%,2.0%,7.2%
CC(C)c1ccc(O)c(NC(=O)c2cccnc2)c1,-7.8%,x,10.4µM*,-2.0%,-8.0%,-1.8%
COc1ccc(C)cc1S(=O)(=O)N1CCCC(C(=O)N2CCOCC2)C1 (configuration not stated),6.9%,41.9%,2.9%,11.9%,16.2%,50.7%
CN(C)S(=O)(=O)N1CCC(Oc2ccc(C(=O)NC3CCCCC3)cc2)CC1,0.3%,u,13.1µM*,-9.1%,-1.4%,10.8%
Cn1cc([N+](=O)[O-])c(C(=O)Nc2nc(-c3ccc(Cl)cc3)cs2)n1,0.6%,41.0%,0.0%,3.98µM*,-4.9%,-4.8%
CCOC(=O)c1sc(=NC(=O)c2ccccc2)n(C)c1C,x,462.2%,89.9%,-8.8%,-0.1%,6.4%
Cc1cc(/C([O-])=C(/C(=S)Nc2ccc(F)cc2)[n+]2ccccc2)c(C)n1Cc1ccccc1Cl,x,u,9.28µM*,u,-4.9%,15.8%
O=C(COc1ccc(C(=O)NCCc2ccccc2)cc1)Nc1ccccc1,-4.6%,6.7%,4.15µM*,2.0%,6.2%,-3.1%
C/C(N)=C(/C#N)C(=O)CSc1nnc(Nc2ccccc2C)s1,13.3%,57.9%,7.38µM*,u,14.0%,-16.7%
CC(NC(=O)COC(=O)c1ccccc1SCC(=O)N1CCCC1)c1ccccc1 (configuration not stated),x,-9.3%,2.8%,19.9%,-1.1%,7.7%
O=C(CNc1cccc(S(=O)(=O)N2CCOCC2)c1)Nc1ccccc1F,9.9%,-0.2%,-28.9%,-0.1%,0.0%,8.1%
CC(C)CC1Nc2ncnc(N3CCCCC3)c2N(Cc2ccccc2)C1=O (configuration not stated),x,11.7µM*,u,8.8%,3.0%,-4.9%
CN(C)S(=O)(=O)c1cccc(NC(=O)c2sccc2-c2ccccc2)c1,4.4%,u,u,-24.8%,1.6%,2.6%
COc1ccccc1NC(=O)CSC1=NC(=O)C(NC(C)=O)C(=O)N1 (configuration not stated),1.5%,4.4%,0.828µM*,-14.5%,5.3%,0.3%
COC(=O)c1ccc(CNC(=O)c2ccc(S(=O)(=O)N3CCCC(C)C3)cc2)cc1 (configuration not stated),x,13.1µM*,u,-29.9%,4.7%,1.5%[11.6 µM]
CCOc1cc(N2CCOCC2)c(OCC)cc1NC(=O)COC(=O)COc1ccc(C#N)cc1,-12.3%,63.1%,6.4%,16.9%,-1.5%,0.4%
COc1ccc(/C=C/C(=O)c2c(O)cc(C)oc2=O)c(OC)c1,7.2%,116.5%,21.3%,11.2µM*,1.9%,13.3%
CC(C)(C)NC(=O)c1ccncc1,6.7%,x,10.4µM*,10.1%,-1.9%,3.1%
CCN(CC)C1=C(Cl)C(=O)C(Cl)C12OCCO2 (configuration not stated),0.9%,14.7µM*,-6.5%,0.8%,1.0%,-9.0%
CC1=C2C(=O)C3C(CC=C4CC(O)CCC43C)C2CCC12OC1CC(C)CNC1C2C (configuration not stated),-7.4%,13.1µM*,u,15.8%,-2.8%,8.2%
Clc1ccc2nc(-c3cccc(SC4CCCCC4)c3)c(NCc3ccccc3)n2c1,x,4.15µM*,3.7µM*,-4.2%,2.2%,23.4%
O=C(CSc1ccc(-c2ccccn2)nn1)NCc1ccc(Cl)cc1,x,u,-28.2%,-2.1%,22.3%,14.1µM*
O=c1[nH]c(=S)[nH]c2c1C(c1ccc(Cl)cc1)OC(CCc1ccccc1)C2 (configuration not stated),x,x,x,x,x,94.0%
COc1ccc(Oc2nc(-c3ccccn3)ncc2OC)cc1,x,0.0%,u,u,11.2%,28.0%

# Bioassay records from PubChem BioAssay.
